Among the data in PubChem BioAssay (NCI) are growth values, retold here.

About 83,000 compounds went through this panel and 20% of them were active in at least one assay; those are over-represented in the sample as a whole.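 Single-concentration screen, 48 h exposure, 96-well plates. Endpoint: percent growth. Below 10 = active.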 Unmarked numbers belong to inactive results. Calls of active or inactive are those of the source.

Assay in all cases: NCI-60 one-dose screen, 48 h (100 = growth as untreated, 0 = no growth, -100 = all killed)
What all share (conditions): 10 µM unless noted

Assay [1] deals with DU-145 prostate.
For assay [2], the system named is K-562 leukemia.
Assay [3] has as its system MALME-3M melanoma.
In assay [4] the test system is MDA-MB-231 breast.
The subject of assay [5] is RXF 393 renal.
Assay [6] deals with SF-268 CNS.
The subject of assay [7] is SF-295 CNS.
Assay [8] concerns SF-539 CNS.
In assay [9] the test system is UACC-257 melanoma.
In assay [10] the test system is M14 melanoma.
For assay [11], the system named is HCT-15 colon.
Assay [12] relates to HT29 colon.
In assay [13] the test system is SNB-75 CNS.
For assay [14], the system named is SNB-19 CNS.
Assay [15] concerns U251 CNS.
For assay [16], the system named is PC-3 prostate.
For assay [17], the system named is SK-MEL-5 melanoma.
The test system of assay [18] is LOX IMVI melanoma.
Assay [19] relates to SK-MEL-28 melanoma.
Assay [20] relates to UACC-62 melanoma.

Regarding `CC(O)(c1ccccc1)C(c1ccccc1)C1CCCCN1` (stereo not drawn), the growth in assay [1] is 103%; in assay [2], 95.6%; in [3], 97.5%; in assay [4] it was 93.9%; in [5], 106%; in [6], 99.6%. The growth in assay [7] is 99.8%; in assay [8] it was 96.5%; in assay [9] it was 96.2%; in [10] it was 92.3%; in assay [11] it was 96.6%; in assay [12], 99.3%. In addition, the growth in assay [13] is 100%; in assay [14] it was 99.5%; in assay [15] it was 100%; in assay [16], 105%; in assay [17], 103%; in assay [18] it was 96.8%. Further, the growth in assay [19] is 109%.

Take `COc1ccc2c(c1)N(CCO)C1=C(C(=O)OC1)C2c1cccc(F)c1` (stereo not drawn): the growth in assay [1] was 10.1%; in assay [2], 9.63% (active); in assay [3], 55.7%; in assay [4], 36%; in [5], 31.3%; in assay [6], 35.5%. Further, the growth was -15.6% (active) in [7]; -17.3% (active) in [8]; 67.6% in assay [9]; -1.78% (active) in assay [10]; 7.3% (active) in [11]; 3.98% (active) in assay [12]. Further, the growth was 35.7% in [13]; 27.8% in assay [14]; 16.9% in assay [15]; 12.3% in assay [17]; 40% in assay [20]; 27.5% in assay [18]. Also, the growth in assay [19] was 47.9%.

Regarding `Cc1ccc2c(n1)C(=O)C(Br)=C(CC(C)C)C2=O`, the growth is 109% in [1]; 33.8% in assay [2]; 99.7% in assay [3]; 91.4% in assay [4]; 102% in [5]; 96.2% in assay [6]. Also, the growth was 102% in assay [7]; 97.7% in assay [8]; 85.1% in assay [9]; 102% in assay [10]; 104% in [11]; 108% in assay [12]. Further, the growth is 97.3% in [13]; 101% in assay [14]; 97.8% in assay [15]; 98.1% in assay [17]; 93.9% in [20]; 98.1% in [18]. In assay [19], the growth is 105%.

`COC(=O)c1nc(-c2ccccc2)oc1S(=O)(=O)Cc1ccccc1`: the growth is 109% in assay [1]; 2.87% (active) in assay [2]; -78.7% (active) in [3]; 85.2% in [4]; 96.8% in assay [5]; 93.1% in assay [6]. In addition, the growth in [7] was 103%; in assay [8] it was 100%; in assay [9], 85.1%; in [10] it was 48%; in [11] it was 62.2%; in assay [12], 49.4%. Also, the growth in assay [13] was 84.8%; in assay [14], 96.2%; in assay [15] it was 94.2%; in [16], 91.6%; in assay [17] it was 93.4%; in [18], 61.1%. Besides, the growth in assay [19] was 95.5%.

`CSc1nnc(-c2cc3c([nH]c4ccccc43)c(-c3cccc(O)c3)n2)n1-c1ccccc1`: the growth was 33.9% in assay [1]; 15.8% in assay [2]; 22.1% in assay [3]; 34.6% in assay [4]; 9.95% (active) in assay [5]; 39.5% in assay [6]. Moreover, the growth was 24.8% in assay [7]; -7.08% (active) in assay [8]; 59.9% in assay [9]; 14.5% in [10]; 26.7% in assay [11]; 41.3% in [12]. Further, the growth was 5.14% (active) in [13]; 38.6% in assay [14]; 32.3% in assay [15]; 19.9% in assay [17]; 42.3% in [20]; 33.1% in assay [18]. The growth in assay [19] is 36.2%.

For `CCOC(=O)c1ccc2c(c1)nc(-c1ccccc1)n2C1CCCCC1`, the growth in assay [1] was 105%; in assay [2] it was 73.1%; in assay [3] it was 112%; in assay [4] it was 102%; in assay [5], 112%; in assay [6], 108%. Moreover, the growth was 94.4% in [7]; 104% in assay [8]; 78.2% in assay [9]; 88.3% in [10]; 78.2% in assay [11]; 67.4% in assay [12]. In addition, the growth in [13] was 97%; in assay [14], 105%; in assay [15] it was 88.8%; in assay [17], 93.8%; in assay [20], 88%; in [18], 99.2%. Moreover, the growth in [19] is 107%.

Take `COc1ccc(F)cc1/C=C/C(=O)/C=C(/C=C/c1cc(F)ccc1OC)OB(F)F`: the growth in assay [1] is 37.9%; in assay [2], 7.73% (active); in assay [3], 5.69% (active); in assay [4], 32.5%; in [5], 18%; in [6], 80.2%. Besides, the growth in assay [7] was 93.8%; in assay [8] it was 61.1%; in assay [9], 48.8%; in assay [10] it was 9.74% (active); in assay [11], 9.21% (active); in [12], 18%. Further, the growth in [13] was 83.7%; in assay [14], 72.4%; in [15], 14%; in assay [17], 53.6%; in [20], 14.8%; in assay [18], 3.94% (active). Also, the growth in assay [19] was 48.1%.
